Measured values reported in PubChem BioAssay (Tox21).
A number with no mark means an inactive call. Results filed as inconclusive are left out. Where a call stands in place of a potency, no number is given. Calls of active or inactive are those of the source. Unless noted, calls follow the shape of the full dose curve.

Key:
[1] = Nuclear factor erythroid 2-related factor 2/antioxidant responsive element (Nrf2/ARE) small molecule agonists: qHTS cell viability counter screen in human keratinocytes (AID 1919968; active = well fitted curve in the direction sought with a large enough effect in the repeat runs; an effect the other way counts as inactive or inconclusive; also: nearly all actives have a fitted effect of over 55% in size; also: potency is read from the fitted curve at half-maximal effect)
In short: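 After a 5 h attachment period, ARE-reporter keratinocytes were dosed with compounds in DMSO and then cultured 23 h at 37 C. Cell viability came from CellTiter-Fluor signal read after a further 1 h.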

[2] = Nuclear factor erythroid 2-related factor 2/antioxidant responsive element (Nrf2/ARE) small molecule agonists: luciferase reporter gene qHTS assay in human keratinocytes (AID 1919969); also: nearly all actives have a fitted effect of over 35% in size; also: potency is read from the fitted curve at half-maximal effect
[3] = target: KiSS-1 receptor (Homo sapiens) (UniProt Q969F8); assay: Human kisspeptin (KISS1R) small molecule agonists, calcium flux assay in KISS1R-HEK293 cells (AID 1920064; active = well fitted curve in the direction sought with a large enough effect in the repeat runs; an effect the other way counts as inactive or inconclusive)
Chain of KiSS-1 receptor (Homo sapiens) (Q969F8 whole entry, looked up): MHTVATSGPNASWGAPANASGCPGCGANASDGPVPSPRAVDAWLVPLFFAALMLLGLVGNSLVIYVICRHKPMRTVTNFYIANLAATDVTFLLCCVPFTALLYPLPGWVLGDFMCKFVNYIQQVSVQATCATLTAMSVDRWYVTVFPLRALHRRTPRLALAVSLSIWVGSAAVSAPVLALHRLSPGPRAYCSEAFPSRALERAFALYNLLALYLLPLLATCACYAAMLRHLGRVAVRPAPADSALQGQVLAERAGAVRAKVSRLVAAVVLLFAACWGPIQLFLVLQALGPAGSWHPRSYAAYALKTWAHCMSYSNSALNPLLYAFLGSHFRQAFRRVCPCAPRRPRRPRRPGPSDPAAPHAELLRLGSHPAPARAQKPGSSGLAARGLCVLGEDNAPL
In short: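 Kinetic calcium assay, 1 s sampling over 3 min at Ex/Em 480/540, in HEK293 cells engineered with human KISS1R; compounds delivered in DMSO after 1 h dye loading.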

[4] = G protein-coupled receptor (GPCR) small molecule agonists, calcium flux assay: HEK293 wild type cell line counter screen (AID 1920065)
In short: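 Calcium-sensitive dye, loaded 1 h at 37 C into cells cultured 18 h, reports compound-evoked calcium release as fluorescence (Ex/Em 480/540), measured over 3 min. Agonist mode; 15-point titrations, triplicate.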

[5] = p53 small molecule agonists, cell-based qHTS assay with human liver microsomes: qHTS cell viability counter screen (AID 1963579); also: nearly all actives have a fitted effect of over 45% in size; also: potency is read from the fitted curve at half-maximal effect
In short: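 p53RE-bla cells (4,000/well) were pre-incubated 5 h at 37 C, then given compounds in DMSO plus human liver microsomes (0.5 mg/mL final) and NADPH (0.5 mg/mL final) for 16 h at 37 C. Viability was read by CellTiter-Glo luminescence.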

[6] = p53 small molecule agonists, cell-based qHTS assay with rat liver microsomes: qHTS cell viability counter screen (AID 1963580); also: nearly all actives have a fitted effect of over 45% in size
In short: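 HCT-116 p53RE-bla, 4,000 cells/well, 5 h pre-incubation; cpd + rat liver microsomes 0.5 mg/mL + NADPH 0.5 mg/mL (final); 16 h, 37 C; CellTiter-Glo, 30 min RT; luminescence.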

[7] = p53 small molecule agonists, cell-based qHTS assay: qHTS cell viability counter screen (AID 1963581); also: nearly all actives have a fitted effect of over 45% in size
In short: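 Following 5 h attachment, HCT-116 p53RE-bla cells took up compound for 16 h at 37 C; the reporter was read with B/G FRET substrate (2 h RT), and viability then via CellTiter-Glo ATP luminescence.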

[8] = target: 5-hydroxytryptamine receptor 2A (Homo sapiens) (UniProt P28223); assay: 5-hydroxytryptamine receptor 2A (HTR2A) small molecule agonists, cell-based qHTS assay (AID 1963587); also: nearly all actives have a fitted effect of over 30% in size; also: potency is read from the fitted curve at half-maximal effect
Chain of 5-hydroxytryptamine receptor 2A (Homo sapiens) (P28223 whole entry, looked up): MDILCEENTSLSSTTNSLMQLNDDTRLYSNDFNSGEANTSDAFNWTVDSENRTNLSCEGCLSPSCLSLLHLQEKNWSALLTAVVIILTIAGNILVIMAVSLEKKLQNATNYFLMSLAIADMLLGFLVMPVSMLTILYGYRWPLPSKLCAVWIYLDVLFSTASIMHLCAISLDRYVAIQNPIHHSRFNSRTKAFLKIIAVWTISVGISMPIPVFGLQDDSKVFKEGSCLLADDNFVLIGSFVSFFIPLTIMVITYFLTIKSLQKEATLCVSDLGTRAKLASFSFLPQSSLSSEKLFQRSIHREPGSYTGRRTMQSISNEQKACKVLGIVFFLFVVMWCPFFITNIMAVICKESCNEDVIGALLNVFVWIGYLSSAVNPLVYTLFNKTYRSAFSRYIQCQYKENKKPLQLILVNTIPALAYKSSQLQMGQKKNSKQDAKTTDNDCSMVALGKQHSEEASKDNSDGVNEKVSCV
In short: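 Kinetic calcium-flux fluorescence (2 min, 1 sec intervals) after compound addition in agonist mode. HTR2A-CHO cells were cultured 18 h, then dye-loaded 1 h at 37 C.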

[9] = target: Muscarinic acetylcholine receptor M1 (Homo sapiens) (UniProt P11229); assay: Cholinergic receptor muscarinic 1 (CHRM1) small molecule antagonists, cell-based qHTS assay (AID 1963588); also: nearly all actives have a fitted effect of over 40% in size; also: potency is read from the fitted curve at half-maximal effect
Chain of Muscarinic acetylcholine receptor M1 (Homo sapiens) (P11229 whole entry, looked up): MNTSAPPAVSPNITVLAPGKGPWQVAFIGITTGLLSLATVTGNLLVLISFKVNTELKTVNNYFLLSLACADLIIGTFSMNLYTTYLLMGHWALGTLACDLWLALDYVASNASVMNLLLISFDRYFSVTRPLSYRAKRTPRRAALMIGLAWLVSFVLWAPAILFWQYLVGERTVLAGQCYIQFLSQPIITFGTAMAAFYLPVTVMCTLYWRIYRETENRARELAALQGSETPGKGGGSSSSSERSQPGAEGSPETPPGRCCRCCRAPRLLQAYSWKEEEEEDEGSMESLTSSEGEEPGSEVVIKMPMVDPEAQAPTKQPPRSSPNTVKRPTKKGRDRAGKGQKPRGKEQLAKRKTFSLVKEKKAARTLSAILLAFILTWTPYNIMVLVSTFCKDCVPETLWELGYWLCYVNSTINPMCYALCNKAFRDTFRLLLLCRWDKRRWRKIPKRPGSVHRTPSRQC
In short: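 CHRM1-CHO calcium-flux assay, antagonist mode. Cells were seeded 18 h, dye-loaded 1 h at 37 C and given compound for 5 min at RT, then acetylcholine was added at 50nM. FDSS fluorescence was read 3 min; 15 concentrations, three runs.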

[10] = target: Muscarinic acetylcholine receptor M1 (Homo sapiens) (UniProt P11229); assay: Cholinergic receptor muscarinic 1 (CHRM1) small molecule agonists, cell-based qHTS assay (AID 1963589); also: nearly all actives have a fitted effect of over 35% in size
In short: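 Measures agonist-induced intracellular calcium rise. Stable human CHRM1 CHO line, 1 h dye load at 37 C, compounds from DMSO, kinetic fluorescence read.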

[11] = cAMP Responsive Elements (CRE) small molecule agonists, cell-based qHTS assay (AID 1963590)
In short: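 A CRE-responsive beta-lactamase reporter in HEK 293T cells was used. Treatment ran 3 h at 37 C; detection used LiveBLAzer B/G FRET substrate for 2 h at room temperature.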

[12] = cAMP Responsive Elements (CRE) small molecule antagonists, cell-based qHTS assay (AID 1963591; active = well fitted inhibition curve with a large enough effect in the signal ratio in the repeat runs, not every such curve was filed as active; the % refers to the signal ratio)
In short: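 HEK293T cells carrying a CRE-driven beta-lactamase reporter receive compound and NKH477 (0.25 uM final) for 3 h. Fluorescence from LiveBLAzer B/G FRET substrate is read after 2 h at room temperature.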

[13] = target: Beta-2 adrenergic receptor (Homo sapiens) (UniProt P07550); assay: Adrenergic beta2 receptor (ADRB2) small molecule antagonists, cell-based qHTS assay (AID 1963592); also: series mostly up to about 92 µM; nearly all actives have a fitted effect of over 50% in size
Chain of Beta-2 adrenergic receptor (Homo sapiens) (P07550 whole entry, looked up): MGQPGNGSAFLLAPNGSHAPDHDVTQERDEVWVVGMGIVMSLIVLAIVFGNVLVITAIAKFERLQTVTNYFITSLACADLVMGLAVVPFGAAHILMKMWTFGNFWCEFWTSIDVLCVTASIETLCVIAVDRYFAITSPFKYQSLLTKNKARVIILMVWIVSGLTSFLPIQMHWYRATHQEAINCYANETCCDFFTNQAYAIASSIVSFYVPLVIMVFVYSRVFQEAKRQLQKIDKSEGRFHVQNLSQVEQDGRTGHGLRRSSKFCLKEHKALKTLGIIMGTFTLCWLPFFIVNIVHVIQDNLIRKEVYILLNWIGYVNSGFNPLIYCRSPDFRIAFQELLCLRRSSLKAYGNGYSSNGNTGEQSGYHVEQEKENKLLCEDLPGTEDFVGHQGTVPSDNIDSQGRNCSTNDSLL
In short: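 Cells (CHO, stable ADRB2 overexpression) incubated 18-20hr at 37C; compounds added from DMSO; agonist mix (1nM isoproterenol, 100uM IBMX, 25uM Ro-20-1724) added; 0.5hr RT; d2-cAMP and anti-cAMP-cryptate added; 1hr RT; 665/615 nm read.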

[14] = target: Beta-2 adrenergic receptor (Homo sapiens) (UniProt P07550); assay: Adrenergic beta2 receptor (ADRB2) small molecule agonists, cell-based qHTS assay (AID 1963593);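 also: CHO cells stably overexpressing human ADRB2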
In short: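 CHO cells stably over-expressing ADRB2 were plated overnight at 37C, then dosed with compounds plus a stimulation mix containing 100uM IBMX and 25uM Ro-20-1724 for 0.5hr at room temperature. cAMP was measured by HTRF competition, 1hr.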

[15] = target: D(2) dopamine receptor (Homo sapiens) (UniProt P14416); assay: Dopamine D2 receptor (DRD2) small molecule antagonists, cell-based qHTS assay (AID 1963595; active = well fitted inhibition curve with a large enough effect in the signal ratio in the repeat runs, with a control signal flat; the % refers to the signal ratio; also: potency is read from the fitted curve at half-maximal effect)
Chain of D(2) dopamine receptor (Homo sapiens) (P14416 whole entry, looked up): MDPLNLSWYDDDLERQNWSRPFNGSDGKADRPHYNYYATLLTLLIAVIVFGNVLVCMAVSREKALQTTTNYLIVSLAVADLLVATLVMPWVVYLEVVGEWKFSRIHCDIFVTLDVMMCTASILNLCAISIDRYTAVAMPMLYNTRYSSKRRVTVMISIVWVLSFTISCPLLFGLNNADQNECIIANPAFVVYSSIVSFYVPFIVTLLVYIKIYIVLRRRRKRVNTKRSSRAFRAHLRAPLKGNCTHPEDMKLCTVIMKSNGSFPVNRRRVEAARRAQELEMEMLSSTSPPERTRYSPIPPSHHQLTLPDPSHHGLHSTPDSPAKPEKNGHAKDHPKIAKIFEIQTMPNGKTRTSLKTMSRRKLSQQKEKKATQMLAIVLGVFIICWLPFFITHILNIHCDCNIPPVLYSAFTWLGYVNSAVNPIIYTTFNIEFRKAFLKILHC
In short: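 Human DRD2 antagonist qHTS measuring cAMP by HTRF. The cells are exposed to compound for 10 min, then to NKH477 (200 nM) and quinpirole (12 nM) for 30 min at RT, with Ro20-1724 (0.1 mM) present throughout.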

[16] = target: 5-hydroxytryptamine receptor 2A (Homo sapiens) (UniProt P28223); assay: 5-hydroxytryptamine receptor 2A (HTR2A) small molecule antagonists, cell-based qHTS assay (AID 1963586); also: nearly all actives have a fitted effect of over 45% in size; also: potency is read from the fitted curve at half-maximal effect
In short: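 Antagonist-mode intracellular calcium assay: DOI (4 nM) added after 5 min compound pre-incubation at room temperature to dye-loaded HTR2A-CHO cells. Fluorescence followed for 3 min, sampled every second.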

[17] = target: D(2) dopamine receptor (Homo sapiens) (UniProt P14416); assay: Dopamine D2 receptor (DRD2) small molecule agonists, cell-based qHTS assay (AID 1963594); also: nearly all actives have a fitted effect of over 35% in size
In short: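 cAMP accumulation in DRD2-HEK293 cells measured by HTRF after 1 h detection; compounds added 10 min before NKH477 (200nM […]) forskolin-analogue stimulation, 30 min at room temperature, with Ro20-1724 present at 0.1 mM final.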

[18] = p53 small molecule agonists, cell-based qHTS assay with human liver microsomes (AID 1963577)
In short: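 p53RE-bla reporter cells were pre-incubated 5 h at 37 C, then treated with compounds plus human liver microsomes (0.5 mg/mL final) and NADPH (0.5 mg/mL final) for 16 h at 37 C. Beta-lactamase activity was read by LiveBLAzer fluorescence after 2 h at room temperature.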

[19] = p53 small molecule agonists, cell-based qHTS assay with rat liver microsomes (AID 1963578)
In short: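 p53RE-bla cells were exposed to compounds together with rat liver microsomes (0.5 mg/mL final) and NADPH (0.5 mg/mL final) for 16 h at 37 C, then read by LiveBLAzer beta-lactamase fluorescence after 2 h at room temperature.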

[20] = p53 small molecule agonists, cell-based qHTS assay (AID 1963582; active = well fitted activation curve with a large enough effect in the signal ratio in the repeat runs, not every such curve was filed as active; the % refers to the signal ratio)
In short: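 In this cell-based concentration-response screen, a p53 response element drives beta-lactamase; cells received DMSO-borne compounds after 5 h culture and were incubated a further 16 h before FRET substrate development.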

Row | Compound | Potency [1] | Potency [2] | Potency [3] | Potency [4] | Potency [5] | Potency [6] | Potency [7] | Potency [8] | Potency [9] | Potency [10] | Potency [11] | Potency [12] | Potency [13] | Potency [14] | Potency [15] | Potency [16] | Potency [17] | Potency [18] | Potency [19] | Potency [20]
1 | CCCCCCCCCCC=O | inactive | inactive | inactive | inactive | inactive | inactive | inactive | inactive | inactive | inactive | inactive | inactive | inactive | inactive | inactive | – | – | – | – | –
2 | CCNCCO | inactive | inactive | inactive | inactive | inactive | inactive | inactive | – | inactive | inactive | inactive | inactive | inactive | inactive | inactive | inactive | inactive | – | – | –
3 | O=C1C=CC(=O)N1c1ccc(Cc2ccc(N3C(=O)C=CC3=O)cc2)cc1 | 27.3 µM (active) | 9.69 µM (active) | inactive | – | 16.2 µM (active) | – | – | 43.6 µM (active) | – | – | – | – | – | – | 4.33 µM (active) | 37.5 µM (active) | – | inactive | inactive | –
4 | COc1cc(C(C)=O)ccc1OCCCN1CCC(c2noc3cc(F)ccc23)CC1 | inactive | inactive | inactive | inactive | – | inactive | – | inactive | 3.65 µM (active) | inactive | inactive | inactive | – | – | – | – | inactive | – | – | –
5 | S=C([S-])NCCNC(=S)[S-].S=C([S-])NCCNC(=S)[S-].[Mn+2].[Zn+2] | inactive | inactive | inactive | inactive | – | inactive | inactive | inactive | inactive | inactive | inactive | – | inactive | – | – | inactive | inactive | – | – | –
6 | O=C1CCCCCCCCCCCCCCO1 | inactive | – | inactive | inactive | inactive | inactive | inactive | inactive | inactive | inactive | inactive | inactive | inactive | – | inactive | inactive | inactive | inactive | inactive | inactive
7 | COC(C(=O)O)c1ccccc1 (stereo unspecified) | inactive | – | inactive | inactive | inactive | inactive | inactive | inactive | inactive | inactive | inactive | inactive | inactive | inactive | inactive | inactive | inactive | inactive | inactive | inactive
